Screen size: about 53,000 sequences; about 3,700 (7%) were called active.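 How the source made its calls: active means gene knockdowns whose robust z-score for IL-1 alpha signal is at least 2 or at most -2, so actives lie on both sides; inactive means the rest.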 Many of the other results were omitted from the sample, so actives are more common in it than they were.
Experiment: Components of the Cytosolic LPS Sensing Pathway: Gene Identification via Genome-wide siRNA Screen;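 further: robust z of the log signal after scaling to non-targeting control siRNA wells of the plate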
Conditions: RAW264.7 macrophages, IL-1a HTRF, actives lie on both sides, screened at 100 nM (by protocol), cells primed 5 h with Pam3CSK4 first
Procedure, shortened: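 Using IL-1a HTRF as read-out, the screen measured release from RAW264.7 cells after 48h siRNA knockdown (100 nM), 5 h Pam3CSK4 priming and 24 h cytosolic LipidA. Values were expressed relative to negative-control wells as robust z-scores.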

Sequence	z-score
GGAAAACCUAAUAAGGUUCTT against Iqce	2.72 (active)
GGUCCUGAAUUUCAUCCUUTT against B4galnt2	0.459 (inactive)
GCCUAUAAGGAAUAACAAGTT against Cerkl	1.27 (inactive)
CCUCCUUAUCCAUAAUAUUTT against Slc35a3	0.727 (inactive)
CCUUAUGAAUCCCGAGUACTT against Bmp6	-0.0506 (inactive)
GGGAAGCCUUUCUUGUCAGTT against Vmn1r40	-0.847 (inactive)
GCAGCAUCGCGUAGAAACATT against Gar1	-0.566 (inactive)
GCCUGUUUGGUAUUCUUCCTT against Olfr832	-1.19 (inactive)
GCUGGGUCCACAUGAAUCATT against Sucnr1	2.7 (active)
GGACAAUUCCAGUCAAUAATT against Ccdc115	-1.01 (inactive)
GGAUUGCAUUAGGAAAGAATT against Fancl	0.0536 (inactive)
CGACAUUUGUGUUAACCAUTT against Gprc5c	-0.483 (inactive)
GGCCUUUUCCAUAAACUUUTT against Ddx60	0.873 (inactive)
GGUUCUUUUUGCCACAGCCTT against Miga2	-2.31 (active)
GGGCACAAUUCAAAACUUATT against Pgm2	1.42 (inactive)
GCACCAAAAUACACGAAAGTT against Ptpdc1	-1.11 (inactive)
GGGUCUUCUUCCUGAGUGUTT against Ak8	-1.67 (inactive)
GGUUCAACUUCACACUGAGTT against Mettl22	1.08 (inactive)
GGAGAGGAACAGGAACAGATT against Ankrd9	0.557 (inactive)
GCUCUUCAUAACUCUUGCUTT against Olfr1392	-0.288 (inactive)
GGUCAUGACAGGAUACCCATT against Fam163b	-1.99 (inactive)
GGAAAGUGUUCUCUACAUGTT against Olfr1093	0.878 (inactive)

Sequence	z-score
GAAUCAGCUGUUCUCUCACTT against Tm2d3	2.25 (active)
AUGCCUAUACAAUUCUGUGTT against Olfr1167	0.0339 (inactive)
CGUGAACUUUCAGAGCAGGTT against Rrp36	0.124 (inactive)
GGUUUGAAGUGUUGACAUUTT against Fam126a	-0.474 (inactive)
GGUUGUCAUUCUUAUCCUUTT against Mageb1	0.57 (inactive)
CCUAGAGCUUUUCAGAAUATT against Rsl1d1	0.4 (inactive)
GGAUUUAAUGGUAAAUCACTT against Relch	0.034 (inactive)
GGCAUAUCCUCCUUAUCCATT against Dazl	-2.2 (active)
GGCCAAAGAAGAAAGUGACTT against Opn3	-2.72 (active)
GGGAGCCAAUGAAAUCAAGTT against Hmbox1	3.31 (active)
CCUAAGAACCCUGAUCCUATT against A030005L19Rik	1.08 (inactive)
GGAUAUCAUAUUUUCUCAGTT against Fam71d	0.0644 (inactive)
AGUGAAGAAAUGUUUGACATT against Raet1b	-1.08 (inactive)
GGUAAUAGGAGAUACUGUGTT against Gzme	0.624 (inactive)
GGCUCAGAUACUCUUAUAATT against Aknad1	-3.24 (active)
GGAAAUCAACAGCUCACAUTT against B3gnt9	-0.327 (inactive)
GCCAAGACCAUUCAGCCUUTT against Zfp579	-0.394 (inactive)
GGUGACAUAUUUGAAGUGGTT against Dmwd	-0.000303 (inactive)
GCUUUAGGAAAUUUUGUGUTT against Ska3	-1.05 (inactive)
GCCAUCAAUGAUGUGCUCUTT against Zswim5	-0.186 (inactive)
CUACGUGCUAGCUCAAGGATT against Mmp28	-1.1 (inactive)
GCUCCUUGCUUGAUUCUACTT against BC107364	0.649 (inactive)

Sequence	z-score
GCCAGAGUACCACAUUAGUTT against Pcdhga4	0.921 (inactive)
GGAUGAACUAUACCAUGGCTT against Tmem132c	1.07 (inactive)
GGUCCAUUAGCUAAAUCUUTT against Mysm1	1.87 (inactive)
CCAGCACGCUGAAGUCUGATT against Adam19	1.21 (inactive)
CGUAGAGCUCAGAGAAUUCTT against Dhx58	0.614 (inactive)
GGCAAGAUGAAUUAAAAUGTT against Gcfc2	-0.964 (inactive)
GGUUAAGCAGAAAUUAAGATT against Supt20	-0.551 (inactive)
GGAUUACGCAGAUUCCAUUTT against Rab22a	-0.474 (inactive)
GGUGGAGAAAUCUGCUAAUTT against Lta4h	1.99 (inactive)
GCAGAUCGCAAAAGAUCCUTT against Nppa	0.69 (inactive)
GCGUGUUAGGAAAAACUCUTT against Pars2	1.36 (inactive)
GGAGGCUUAUCCUAAAAAGTT against 6330444E15Rik	-1.02 (inactive)
GGAGGAUUACAACACUGUUTT against Enpp3	-0.617 (inactive)
GGCAGAGACCACUAAUACCTT against Tmem131l	-0.881 (inactive)
GGAGAUUGGUGUUAGUAACTT against Sp7	-0.198 (inactive)
GGUCUUUAGCAAAUUGUUCTT against Lrrc6	2.02 (active)
GCCACGACAACAAAUCCCATT against Lbr	-2.62 (active)
GGAUCAAAAACACAUACUUTT against Adgre4	2.37 (active)
GGACCUUUCUGAAGUCCAATT against Ahsp	-0.0978 (inactive)
GGCACUGCACUUUAACAUATT against Serpinb7	-0.402 (inactive)
GGAACCUAGAGAAAAAGAATT against Iyd	-1.18 (inactive)
GGUUGCACUCAUCUUAAAATT against Zfp9	1.59 (inactive)

Sequence	z-score
GGGCAGUCUGAUAGAGGAUTT against Adam30	-0.632 (inactive)
GGCAGAGCCUGGAUUUAUCTT against 2610524H06Rik	-0.582 (inactive)
GGAACAAAUCCUGGAACUGTT against Zfp449	1.15 (inactive)
GGUUUUCAAAUGUCUAUCATT against Pithd1	2.37 (active)
GGAGGGUGAUCUCAUUGAATT against Prkd1	0.479 (inactive)
GGAUCCUCUUCUAUCUUUATT against Pycr1	-1.27 (inactive)
CGAGCUUGCUAUCGGGAAGTT against Defb7	-0.902 (inactive)
CGGGUAAUAAGGAUUUGGGTT against Cadm4	2.05 (active)
GGCUGGACAGGAUUAUCCATT against Tmem185b	-0.904 (inactive)
CCACAGACAGUUAUUACUGTT against Adgre1	-1 (inactive)
GCUGGAUGGAGGCAAAGCATT against C1ql1	-1.38 (inactive)
GCUUCGAGAGUCAACUAUGTT against Mecom	0.232 (inactive)
GGUUUUGCCUCCCAUAGUATT against Ssty1	0.112 (inactive)
GGAGAAAGGAUUGUGUUUGTT against Clec10a	2.2 (active)
GCAACGAGCAAAAAGCAUGTT against Htr2a	-0.794 (inactive)
GCCUAAUCAUUCCCAGCAUTT against Oog2	0.211 (inactive)
GGGAAUUUGGUAUCAAUUUTT against Epgn	1.7 (inactive)
GGACAAAGUCACAGAGUCCTT against Slc26a5	-2.08 (active)
GGAGAUUUACUGCUCGCUGTT against Pik3r6	0.0343 (inactive)
GCUGAAGGGUCUCGUAUUGTT against Hes2	0.262 (inactive)
GGUGGACAAGGCAAUACAGTT against Mmp20	4.46 (active)
GCAGUUGGGUUGGUAACUATT against Ash1l	0.101 (inactive)

Sequence	z-score
GGGAAUCAUUAAAUAGGAUTT against Arhgap26	-0.163 (inactive)
GGUAUGAUCAAUGACUUACTT against Serpine1	-0.165 (inactive)
GGAACCUCCUUAUUCAAUGTT against Rspry1	0.0592 (inactive)
GGAGACAGAAUCAUAGUUATT against Sh3yl1	0.0505 (inactive)
GGCAACUAAGGCUAAGAAGTT against H1f4	-1.89 (inactive)
GGCAAAGUUUGGGAUUACATT against Ntng1	1.17 (inactive)
GCAUGAUGAUGGAGACCGATT against Sox1	-1.06 (inactive)
GCCCAUAUCGGAGAAGAUUTT against Cap2	-1.97 (inactive)
GCUUCCUAGAUCAUGACUGTT against Ube2g2	-0.318 (inactive)
CGUGUAACACACGAUUAGATT against Myot	0.587 (inactive)
GGCUGUUUUUACCCUACUUTT against Vmn1r72	-0.441 (inactive)
GGCACCUACAUCCUUAUUGTT against Ptprn	-0.16 (inactive)
GGUACACUACAUGACUCAUTT against Sall4	2.35 (active)
GGUUCUCGGUAAAUCCUGCTT against Slc35b1	-1.07 (inactive)
UGAAUCACCACCCGGAAUGTT against Pcbd2	0.41 (inactive)
GCCUGUCUGCCUUUGCUUCTT against H4c9	2.47 (active)
GGACAGGAAGAAAAGAAACTT against Vmn2r-ps11	-1.19 (inactive)
CCUUUAAAAGUACCAACCCTT against B9d1	0.679 (inactive)
GGGAUGUCUGUUGAAAUAATT against Prcc	-0.422 (inactive)

Reference: PubChem BioAssay AID1508600 (Functional Genomics Laboratory (NCATS/FGL), 2020)
